Measurements from ChEMBL document CHEMBL3988442, “University of Dundee, Small-Polar-MMV Screening Library” (2021).
For some assays here: Entries with a potency or affinity are not part of this list.

Experiments:
Parameters in all cases: scale not given: direction of the effect not stated beside the values
[1] = molecular target: Protein translocase subunit SecA (Escherichia coli (strain K12)) (UniProt P10408); assay: Assay to Identify E. coli SecA ATPase Inhibitors; type: functional; details: 30 µM
[2] = molecular target: T1, Ubiquitin-activating enzyme e1, putative (Leishmania donovani (strain BPK282A1)) (UniProt E9BSI1); assay: Leishmania donovani Ubiquitin Activating Enzyme (LdE1); type: functional; details: 30 µM
T1 sequence (whole entry): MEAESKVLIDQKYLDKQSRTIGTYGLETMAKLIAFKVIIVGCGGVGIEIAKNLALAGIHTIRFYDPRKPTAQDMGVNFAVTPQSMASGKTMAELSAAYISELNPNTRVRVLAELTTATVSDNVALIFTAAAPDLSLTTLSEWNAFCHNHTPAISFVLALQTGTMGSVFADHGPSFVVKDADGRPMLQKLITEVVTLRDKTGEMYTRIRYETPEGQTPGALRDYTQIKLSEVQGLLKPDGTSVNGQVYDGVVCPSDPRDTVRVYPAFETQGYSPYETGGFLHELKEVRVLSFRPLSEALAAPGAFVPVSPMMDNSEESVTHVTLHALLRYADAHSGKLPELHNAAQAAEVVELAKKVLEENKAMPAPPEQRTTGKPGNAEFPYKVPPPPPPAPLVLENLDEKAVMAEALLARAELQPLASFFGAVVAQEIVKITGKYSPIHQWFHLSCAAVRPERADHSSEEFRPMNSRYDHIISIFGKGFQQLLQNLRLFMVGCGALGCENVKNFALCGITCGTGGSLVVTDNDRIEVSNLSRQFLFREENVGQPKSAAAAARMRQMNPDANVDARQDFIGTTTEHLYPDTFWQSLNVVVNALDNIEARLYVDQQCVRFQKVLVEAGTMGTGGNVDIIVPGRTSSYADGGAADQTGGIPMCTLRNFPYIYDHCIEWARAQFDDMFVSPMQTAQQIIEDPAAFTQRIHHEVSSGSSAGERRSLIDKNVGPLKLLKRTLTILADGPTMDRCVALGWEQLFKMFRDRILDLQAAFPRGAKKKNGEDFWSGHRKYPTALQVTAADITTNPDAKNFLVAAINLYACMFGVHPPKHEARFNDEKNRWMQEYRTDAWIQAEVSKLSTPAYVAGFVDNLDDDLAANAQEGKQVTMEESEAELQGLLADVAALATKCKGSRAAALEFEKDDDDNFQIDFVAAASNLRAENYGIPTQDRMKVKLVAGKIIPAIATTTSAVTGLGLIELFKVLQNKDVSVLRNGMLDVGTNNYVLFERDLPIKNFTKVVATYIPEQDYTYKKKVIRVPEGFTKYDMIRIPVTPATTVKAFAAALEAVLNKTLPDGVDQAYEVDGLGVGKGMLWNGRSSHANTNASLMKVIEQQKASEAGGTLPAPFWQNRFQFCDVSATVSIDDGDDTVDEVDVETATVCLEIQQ

[3] = molecular target: T2, Aspartate--tRNA(Asp/Asn) ligase (Mycobacterium tuberculosis (strain ATCC 25618 / H37Rv)) (UniProt P9WFW3); assay: Assay for Asp RNA synthetase-1 from Mycobacterium tuberculosis; type: functional; details: 30 µM; further: in the data most compounds retested in dose-response had high values
T2 sequence (whole entry): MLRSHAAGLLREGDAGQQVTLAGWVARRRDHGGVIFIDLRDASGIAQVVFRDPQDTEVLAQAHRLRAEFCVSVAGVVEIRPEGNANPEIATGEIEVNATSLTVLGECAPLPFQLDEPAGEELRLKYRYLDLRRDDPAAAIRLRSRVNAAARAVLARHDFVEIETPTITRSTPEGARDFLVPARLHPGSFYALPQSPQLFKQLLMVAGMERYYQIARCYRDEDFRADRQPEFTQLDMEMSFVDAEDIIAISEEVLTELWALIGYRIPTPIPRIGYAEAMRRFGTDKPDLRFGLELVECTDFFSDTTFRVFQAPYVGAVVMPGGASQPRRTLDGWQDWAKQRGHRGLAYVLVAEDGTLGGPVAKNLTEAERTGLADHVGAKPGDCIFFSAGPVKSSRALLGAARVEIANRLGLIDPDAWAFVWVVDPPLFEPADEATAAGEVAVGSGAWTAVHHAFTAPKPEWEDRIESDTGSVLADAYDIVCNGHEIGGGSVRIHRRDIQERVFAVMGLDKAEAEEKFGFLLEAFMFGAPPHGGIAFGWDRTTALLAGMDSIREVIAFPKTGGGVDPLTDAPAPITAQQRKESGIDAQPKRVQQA

[4] = molecular target: AMP-activated protein kinase, AMPK (Homo sapiens) (UniProt P54646+O43741+P54619+Q9UGJ0+Q9Y478+Q13131+Q9UGI9); assay: AMP-dependent Kinase enzyme assay. An in vitro enzyme assay that detects ADP turnover that is directly proportional to AMPK activity. This uses naive AMPK that is activated during the assay with MK-8722; type: functional; details: 30 µM
[5] = molecular target: Sialic acid-binding Ig-like lectin 9 (Homo sapiens) (UniProt Q9Y336); assay: Hs-Siglec9 ALPHAscreen SOP 20170721; details: 10 µM
[6] = test system: Trypanosoma cruzi; assay: Trypanosoma cruzi phosphomannomutase and mannose-1-phosphate guanylyltransferase assay; type: functional; details: 10 µM
[7] = molecular target: T3, Arginase-2, mitochondrial (Homo sapiens) (UniProt P78540); assay: in vitro enzyme assay to detect the production of urea directly proportional to the activity of Arginase II; type: functional; details: 33.3 µM; further: in the data most compounds retested in dose-response had high values
T3 sequence (whole entry): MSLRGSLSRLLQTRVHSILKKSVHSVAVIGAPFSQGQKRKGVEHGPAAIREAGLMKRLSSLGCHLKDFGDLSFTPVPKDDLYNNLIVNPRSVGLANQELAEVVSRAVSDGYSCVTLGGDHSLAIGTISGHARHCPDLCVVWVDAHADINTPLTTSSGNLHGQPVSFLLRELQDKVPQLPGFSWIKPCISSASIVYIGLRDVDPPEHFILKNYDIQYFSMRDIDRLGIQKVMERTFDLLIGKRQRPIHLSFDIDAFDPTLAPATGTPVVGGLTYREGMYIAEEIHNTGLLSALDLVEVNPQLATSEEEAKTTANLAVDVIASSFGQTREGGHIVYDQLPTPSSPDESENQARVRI

[8] = molecular target: T4, Proteasome subunit beta (Trypanosoma cruzi) (UniProt O96673); assay: Trypanosoma cruzi proteasome chymotrypsin-like activity (TcProtChymo) assay.; further: in the data most compounds retested in dose-response had high values; type: functional; details: 9.37 µM
T4 sequence (whole entry): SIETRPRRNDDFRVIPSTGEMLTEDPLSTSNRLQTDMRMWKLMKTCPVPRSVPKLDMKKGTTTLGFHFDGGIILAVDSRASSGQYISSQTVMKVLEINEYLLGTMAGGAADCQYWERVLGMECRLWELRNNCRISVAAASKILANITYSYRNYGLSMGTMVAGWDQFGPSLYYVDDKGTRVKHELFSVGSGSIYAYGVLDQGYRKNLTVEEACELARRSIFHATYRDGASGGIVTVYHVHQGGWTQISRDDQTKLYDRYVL

[9] = species on record: Homo sapiens; assay: To identify inhibition of the IFN signalling (Jak-Stat) pathway via expression of an eGFP reporter gene under the control of an IFN-stimulated response element (ISRE) containing MxA promoter.; type: functional; details: 30 µM
[10] = molecular target: T5, Tyrosyl-tRNA synthetase, putative (Trypanosoma cruzi (strain CL Brener)) (UniProt Q4DSP6); assay: Trypanosoma cruzi tyrosyl tRNA synthetase (TcYRS) _High Tyrosine SOP; type: functional; details: 30 µM; further: in the data most compounds retested in dose-response had high values
T5 sequence (whole entry): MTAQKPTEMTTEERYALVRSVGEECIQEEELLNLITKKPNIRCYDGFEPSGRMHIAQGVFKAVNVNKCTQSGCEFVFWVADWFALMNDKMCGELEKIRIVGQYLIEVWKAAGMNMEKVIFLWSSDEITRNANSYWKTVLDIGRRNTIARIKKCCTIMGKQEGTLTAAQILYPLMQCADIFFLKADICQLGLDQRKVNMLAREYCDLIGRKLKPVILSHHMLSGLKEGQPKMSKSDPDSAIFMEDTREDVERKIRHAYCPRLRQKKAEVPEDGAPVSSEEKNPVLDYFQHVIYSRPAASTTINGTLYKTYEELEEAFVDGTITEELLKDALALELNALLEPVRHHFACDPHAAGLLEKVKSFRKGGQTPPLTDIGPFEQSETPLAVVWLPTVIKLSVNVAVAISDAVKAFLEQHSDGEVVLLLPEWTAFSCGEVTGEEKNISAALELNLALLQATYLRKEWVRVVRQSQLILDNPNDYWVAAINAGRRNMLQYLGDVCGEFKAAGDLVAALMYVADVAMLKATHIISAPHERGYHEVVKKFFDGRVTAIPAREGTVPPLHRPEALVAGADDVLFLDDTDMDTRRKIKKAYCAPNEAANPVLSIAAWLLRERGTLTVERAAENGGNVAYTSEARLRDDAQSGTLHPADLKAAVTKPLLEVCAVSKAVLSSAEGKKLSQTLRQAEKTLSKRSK

[11] = molecular target: T5, Tyrosyl-tRNA synthetase, putative (Trypanosoma cruzi (strain CL Brener)); assay: Trypanosoma cruzi tyrosyl tRNA synthetase (TcYRS) SOP; type: functional; details: 30 µM
[12] = molecular target: Chromo domain-containing protein 1 (Saccharomyces cerevisiae (strain ATCC 204508 / S288c) (Baker's yeast)) (UniProt P32657); assay: ScCHD-1 Enzyme Inhibition Assay; type: functional; details: 30 µM; further: in the data most compounds retested in dose-response had high values
[13] = molecular target: Shiga toxin 2 (Escherichia coli O157:H7) (UniProt P09385+P09386); assay: E. coli 0.157:H7 Shiga Toxin SOP - stx2 screening assay; type: functional; details: 30 µM

Chromo domain-containing protein 1 (Saccharomyces cerevisiae (strain ATCC 204508 / S288c) (Baker's yeast)), sequence (P32657 whole entry, the tested form may be a part): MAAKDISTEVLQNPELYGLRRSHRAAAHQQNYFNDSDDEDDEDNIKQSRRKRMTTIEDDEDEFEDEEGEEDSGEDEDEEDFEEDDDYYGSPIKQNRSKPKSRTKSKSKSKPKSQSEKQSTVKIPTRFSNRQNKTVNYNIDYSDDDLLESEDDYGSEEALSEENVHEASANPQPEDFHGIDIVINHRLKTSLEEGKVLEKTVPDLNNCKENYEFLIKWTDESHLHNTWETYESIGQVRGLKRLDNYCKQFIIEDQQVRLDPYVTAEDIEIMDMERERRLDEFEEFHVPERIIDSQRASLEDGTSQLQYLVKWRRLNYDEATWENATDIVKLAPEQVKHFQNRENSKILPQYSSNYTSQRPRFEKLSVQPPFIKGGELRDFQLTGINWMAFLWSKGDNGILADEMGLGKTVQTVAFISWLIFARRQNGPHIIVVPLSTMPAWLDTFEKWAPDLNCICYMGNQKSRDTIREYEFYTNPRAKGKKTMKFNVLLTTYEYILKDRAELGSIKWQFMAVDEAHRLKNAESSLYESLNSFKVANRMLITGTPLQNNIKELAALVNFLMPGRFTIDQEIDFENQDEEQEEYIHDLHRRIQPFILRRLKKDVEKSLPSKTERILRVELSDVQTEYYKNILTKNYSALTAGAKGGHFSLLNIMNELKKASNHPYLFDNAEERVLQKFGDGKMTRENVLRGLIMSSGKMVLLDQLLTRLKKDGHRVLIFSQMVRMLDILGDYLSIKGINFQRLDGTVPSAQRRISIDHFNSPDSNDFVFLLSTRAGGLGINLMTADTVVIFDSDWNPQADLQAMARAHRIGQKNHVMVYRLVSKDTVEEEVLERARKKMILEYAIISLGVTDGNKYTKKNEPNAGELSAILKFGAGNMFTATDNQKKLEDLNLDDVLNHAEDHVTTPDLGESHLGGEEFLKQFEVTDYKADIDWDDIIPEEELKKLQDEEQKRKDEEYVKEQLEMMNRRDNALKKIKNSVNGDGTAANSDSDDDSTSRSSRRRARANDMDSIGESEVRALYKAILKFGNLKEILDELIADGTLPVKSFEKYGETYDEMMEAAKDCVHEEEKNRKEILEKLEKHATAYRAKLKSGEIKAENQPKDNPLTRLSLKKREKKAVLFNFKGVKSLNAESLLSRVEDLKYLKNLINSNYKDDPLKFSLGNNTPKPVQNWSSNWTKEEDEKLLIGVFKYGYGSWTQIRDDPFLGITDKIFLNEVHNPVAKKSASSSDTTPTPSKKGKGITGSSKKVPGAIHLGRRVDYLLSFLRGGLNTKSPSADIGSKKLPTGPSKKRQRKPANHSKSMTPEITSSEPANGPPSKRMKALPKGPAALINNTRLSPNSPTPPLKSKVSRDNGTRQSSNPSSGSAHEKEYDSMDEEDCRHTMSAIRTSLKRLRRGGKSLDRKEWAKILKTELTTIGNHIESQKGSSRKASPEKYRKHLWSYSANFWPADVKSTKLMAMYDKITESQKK
Sialic acid-binding Ig-like lectin 9 (Homo sapiens), sequence (Q9Y336 whole entry): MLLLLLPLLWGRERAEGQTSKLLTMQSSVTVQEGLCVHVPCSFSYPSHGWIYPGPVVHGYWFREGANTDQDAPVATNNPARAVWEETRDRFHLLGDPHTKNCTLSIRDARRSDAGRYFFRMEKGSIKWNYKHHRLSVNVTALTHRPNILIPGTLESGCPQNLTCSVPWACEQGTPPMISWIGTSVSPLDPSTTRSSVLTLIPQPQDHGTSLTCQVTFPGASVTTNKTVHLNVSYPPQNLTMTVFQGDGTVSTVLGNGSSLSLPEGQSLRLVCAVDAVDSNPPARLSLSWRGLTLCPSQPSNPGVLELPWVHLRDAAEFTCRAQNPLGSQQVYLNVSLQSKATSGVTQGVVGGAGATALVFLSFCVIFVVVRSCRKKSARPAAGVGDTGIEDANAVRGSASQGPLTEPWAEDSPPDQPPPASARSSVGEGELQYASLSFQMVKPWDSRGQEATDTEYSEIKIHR
Protein translocase subunit SecA (Escherichia coli (strain K12)), sequence (P10408 whole entry): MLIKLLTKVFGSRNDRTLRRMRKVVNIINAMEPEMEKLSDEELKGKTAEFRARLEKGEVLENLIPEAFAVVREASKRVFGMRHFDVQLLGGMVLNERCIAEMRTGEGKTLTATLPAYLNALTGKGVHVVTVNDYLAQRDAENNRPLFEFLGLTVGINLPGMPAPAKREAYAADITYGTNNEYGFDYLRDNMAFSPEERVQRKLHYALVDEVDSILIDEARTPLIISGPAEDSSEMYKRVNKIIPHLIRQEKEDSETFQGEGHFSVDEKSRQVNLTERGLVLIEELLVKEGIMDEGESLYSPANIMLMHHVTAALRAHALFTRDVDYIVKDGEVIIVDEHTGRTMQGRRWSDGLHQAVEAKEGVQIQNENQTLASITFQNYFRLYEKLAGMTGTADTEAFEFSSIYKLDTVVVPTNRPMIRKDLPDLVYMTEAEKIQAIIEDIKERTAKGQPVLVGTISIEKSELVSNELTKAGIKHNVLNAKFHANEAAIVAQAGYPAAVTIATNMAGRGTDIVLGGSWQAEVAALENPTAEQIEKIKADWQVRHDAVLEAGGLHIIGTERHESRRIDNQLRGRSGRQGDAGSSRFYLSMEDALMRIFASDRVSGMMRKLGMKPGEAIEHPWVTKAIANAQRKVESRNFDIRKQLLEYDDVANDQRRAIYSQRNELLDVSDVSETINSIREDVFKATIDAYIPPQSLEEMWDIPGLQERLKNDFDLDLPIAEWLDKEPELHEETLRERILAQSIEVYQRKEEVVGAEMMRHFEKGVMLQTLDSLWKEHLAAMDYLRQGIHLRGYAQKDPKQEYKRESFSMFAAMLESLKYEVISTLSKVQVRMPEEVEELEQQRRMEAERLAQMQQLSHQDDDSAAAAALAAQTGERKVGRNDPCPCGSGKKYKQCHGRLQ

| Structure (SMILES) | Percent Effect [1] | Percent Effect [2] | Percent Effect [3] | Percent Effect [4] | Percent Effect [5] | Percent Effect [6] | Percent Effect [7] | Percent Effect [8] | Percent Effect [9] | Percent Effect [10] | Percent Effect [11] | Percent Effect [12] | Percent Effect [13] |
| --- | --- | --- | --- | --- | --- | --- | --- | --- | --- | --- | --- | --- | --- |
| CCN1CCC2(CCC1=O)CN(c1ccnc(SC)n1)CCN2C (configuration not stated) | -7.58% | 5.33% | -3.27% | 2.15% | 13% | -0.682% | 6.25% | 11.2% | 7.14% | 3.83% | 8.64% | -7.61% |  |
| NC[C@H]1[C@H]2CN(Cc3ccccc3)C[C@@H]12 | -1.98% | 19.5% | -0.091% |  | 2.06% | -0.938% | 1.83% | 7.81% | 31% | 4.83% | 15% | -6.97% | -5.17% |
| CN1CCC2(CC1)C(=O)N(CC1CC1)c1ccccc12 | -2.83% | 9.09% | -2.3% |  | -0.296% | -1.69% | 3.65% | 1.12% | 2.83% | -0.966% | 0% | -9.03% | 4.66% |
| Cc1nc(CN2CCO[C@H]3[C@@H](OCc4ccccn4)CC[C@@H]32)cs1 | -6.18% | 9.09% | 3.07% |  | -6.32% | -3.6% | -2.43% | 10.2% | 4.6% | 4.74% | 7.69% | -4.92% | -1.17% |
| Cc1ccc(CC(=O)N2CCN(CC(O)c3ccccc3)CC2)cn1 (configuration not stated) | 1.4% | 5.26% | 1.83% | -2.25% | 3.56% | 5.83% | 5.75% | 1.5% | -4.04% | 5.39% | 17.1% | -5.71% | 2.79% |
| COCC(=O)N1C[C@@H]2OCCN(Cc3c(C)noc3C)[C@@H]2C1 | -1.15% | 1.3% | -3.8% |  | -1.81% | 3.02% | 17% | 27.1% | 5.87% | 5.79% | 10.3% | 24% | -14.3% |
| O=C(Cn1ccc2c(Cl)cccc21)N1CCC2(CC1)OCCO2 | -2.33% | 10.8% | 0.188% |  | 5.66% | 1.46% | 49.3% | 11.8% | 12.8% | 4.79% | 19.5% | -2.23% | 1.14% |
| CCN1CCC2(COCc3cnc(-c4cccnc4)nc32)C1 (configuration not stated) | -4.12% | 10.8% | 3.74% | 3.75% | 1% | -2.44% | -4.78% | 19.9% | 5.19% | 3.24% | 10.3% | 2.57% | 8.79% |
| CC(C)c1nccc([C@H]2C[C@@H]3CCN(Cc4ccoc4)C[C@H]3O2)n1 | -3.97% | -6.49% | -4.77% |  | -2.81% | 6.13% | -6.48% | 16.7% | -14.2% | 5.79% | 0% | -1.73% | 3.27% |
| COCCNC(=O)[C@@]12CCO[C@@H]1CCN(Cc1c(C)noc1C)C2 | -4.83% | 14.3% | 11.2% |  | -7.07% | 1.85% | 3.24% | 8.91% | -9.54% | 14.2% | 12.8% | -1.61% | -12.8% |
